TIM10 inh – growth inhibitors of TIM10 yeast strain; S. cerevisiae TIM10 strain growth, BacTiter-Glo luminescence, 24 h; inhibition, % at 10 µM; 330,000 tested, 1.4% active;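 active means inhibition of 40% or more at the single tested concentration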;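 further: wild-type TIM10 isogenic control strain grown at permissive 25 °C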
tim23-1 inh – growth inhibitors of tim23-1 mutant yeast; S. cerevisiae tim23-1 growth, BacTiter-Glo luminescence, 24 h; inhibition, % at 20 µM; 330,000 tested, 1.3% active; AID 463212;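 active means growth inhibition of the mutant yeast at or above 50%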;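 further: temperature-sensitive mutant grown at 25 °C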
NLRP3 yeast inh – NALP3 inhibition in yeast; Yeast reconstituted NLRP3/ASC/caspase-1, beta-gal luminescence, 24 h; inhibition, % at 10 µM; 330,000 tested, 0.39% active; AID 2825;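 active means inhibition of 50% or more; inactive means inhibition below 50%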
PfHsp90 set2 – reduces growth (ATP signal) of yeast expressing P. falciparum Hsp90; S. cerevisiae expressing PfHsp90, BacTiter-Glo ATP, 48 h; yeast lacking PDR1 and PDR3 efflux regulators; inhibition, % at 9.4 µM; 310,000 tested, 0.32% active; AID 504621;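 active means every replicate shows inhibition above about 80%, whatever the replicate mean, limit read from the data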
tim10-1 inh – inhibits growth of tim10-1 mutant yeast; 330,000 tested, 2.2% active; S. cerevisiae tim10-1 ts strain growth, BacTiter-Glo, 24 h; inhibition, % at 20 µM;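 active means inhibition of at least 40%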;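 further: mutant grown at 25 °C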
tim10-1 confirm – confirmation of tim10-1 mutant yeast growth inhibitors; inhibition, % at 20 µM; S. cerevisiae tim10-1 ts strain growth, BacTiter-Glo, 24 h; 7,400 tested, 56% active; shares compounds with tim10-1 inh;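 active means inhibition of yeast growth at or above a set limit in either of two repeat tests at 20 µM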;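 further: tim10-1 mutant grown at permissive 25 °C to find synthetic lethal compounds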
A number is an active result; n = inactive; x = not tested or not shown. Rows were chosen to be rich in hits. Some 3.7% of all compounds tested hit in one or more screens of this group.

SMILES | TIM10 inh | tim23-1 inh | NLRP3 yeast inh | PfHsp90 set2 | tim10-1 inh | tim10-1 confirm
C=CCN(c1ccccc1OC)S(=O)(=O)c1cccc(C(=O)OCC(=O)c2c(N)n(C)c(=O)n(C)c2=O)c1 | x | x | x | n | x | x
Cc1cc(C)n(-c2nc(C)nc3sc4c(c23)CCC(C)C4)n1 (stereo unspecified) | n | n | n | n | 42 | n
Cc1[nH]c2ccc(C(=O)N3CCN(c4ccc(F)cc4)CC3)cc2c1C | n | n | n | n | 54 | n
O=C1c2ccccc2C(=O)N1CC1c2ccccc2CCN1C(=O)C1CCCCC1 (stereo unspecified) | n | n | n | n | n | x
O=C(CSc1cccc2cccnc12)N1CCCC1 | n | n | n | n | 42.0 | 34.5
CC1(C)Cc2ccccc2/C(=C/C(=O)N2CCCCCC2)N1 | n | n | n | n | 42.5 | 40.2
CC(C)(O)C#Cc1ccc(C(=O)N2CCN(c3ccccc3)CC2)cc1 | n | n | n | n | n | x
COC(=O)c1cccnc1-n1c(=O)c2cccnc2n(Cc2ccc(Cl)cc2)c1=O | n | n | n | x | 49.0 | 36.8
O=C(Nc1sc2c(c1C(=O)O)CCC2)c1cccc(Cl)c1 | n | n | n | n | n | x
CSc1nsc(/C=C/Nc2ccc(O)cc2C)c1C#N | n | n | n | n | 46 | n
CC(=O)NN1C(=O)c2ccccc2NC1c1ccc([N+](=O)[O-])o1 (stereo unspecified) | n | n | n | n | n | x
O=C(Nc1ccc(S(=O)(=O)Nc2nccs2)cc1)c1ccc(=O)[nH]c1 | n | n | n | n | n | x
CN1CCC(N(C)C(=O)COc2ccccc2Cl)CC1 | n | n | n | n | n | x
CCc1cc2c3c(c(=O)oc2cc1O)CCCC3 | n | n | n | n | 40.6 | n
CCc1ccc(-c2csc(NC(=O)C3CC(=O)N(c4ccc5c(c4)OCCO5)C3)n2)cc1 (stereo unspecified) | n | n | n | n | 47.1 | n
Cc1cc(=O)n2c3c(sc2n1)C(=O)N(Cc1ccccc1)C3=O | n | n | n | x | 40 | 34
CCCC(=O)Nc1nc2ccc(OCC)cc2s1 | n | n | n | n | 42 | n
CCCn1nc([N+](=O)[O-])c(C(C#N)c2nc3ccccc3o2)c(Cl)c1=O (stereo unspecified) | n | n | n | n | 48 | 36
C[C@@]12C(=O)N(c3ccc(F)cc3)C(=O)N1[C@@H]1c3ccccc3OC[C@@H]1[C@H]2c1ccccc1 | n | n | n | n | n | x
O=C(CNC(=O)c1ccc(Br)o1)Nc1ccncc1 | n | n | n | x | n | x
Cn1c2ccccc2c(=O)c2ccc(C#CC3(N)CCCCC3)cc21 | n | n | n | n | 45 | 36
CCOC(=O)c1cc(CC)sc1NC(=O)c1ccc2c(c1)OCCO2 | n | n | n | n | 41.3 | n
O=C(c1cc2cc(F)ccc2[nH]1)N1CCN(Cc2ccc3c(c2)OCO3)CC1 | n | n | n | n | 44 | n
CC1CCCCN1C(=O)CSc1nc2c(c(=O)n(C)c(=O)n2C)n1C (stereo unspecified) | n | n | n | n | n | x
C=C1CCN([C@H](C(=O)NCc2ccc(OC)cc2)C(C)C)S(=O)(=O)c2ccccc21 | n | n | n | n | n | x
SMILES | TIM10 inh | tim23-1 inh | NLRP3 yeast inh | PfHsp90 set2 | tim10-1 inh | tim10-1 confirm
Nc1nc(SCc2ccc(Cl)cc2Cl)n[nH]1 | n | n | n | n | n | x
CCOc1ccc(CSC(=N)N)cc1Cl | n | n | n | n | n | x
Cc1cc(-c2ccc(C)c(S(=O)(=O)N3CCN(c4ccccn4)CC3)c2)on1 | n | n | n | n | 42 | 32
COc1ccc(C(CNC(=O)c2cc(C)oc2C)N2CCOCC2)cc1 (stereo unspecified) | n | n | n | n | 45.1 | n
O=C(NCCN1C(=O)S/C(=C/c2cccnc2)C1=O)c1cccs1 | n | n | n | n | 44 | n
S=C(Nc1ccc(Cl)cc1)c1nc2ccccc2[nH]1 | n | n | n | n | 49 | 36
COc1ccc(CN(CC(=O)NC(C)C)C(=O)CCC(=O)Nc2nccs2)cc1 | n | n | n | n | n | x
Cc1cc2nc(Sc3c([N+](=O)[O-])nc(C)n3Cc3ccccc3)[nH]c2cc1C | n | n | n | n | 43 | 39
COc1ccc(C(=O)OCC(=O)Nc2cc(C)on2)c(OC)c1OC | n | n | n | n | 85.3 | n
COc1ccc(C(=O)Nc2ccc3c(c2)C(=O)c2ccccc2C3=O)cc1OC | n | n | n | n | n | x
Cc1cccc(C)c1NC(=O)C(NC(=O)c1ccccn1)c1ccccc1[N+](=O)[O-] (stereo unspecified) | n | n | n | n | n | x
Cc1ccc(/C=N/NC(=O)c2ccncc2)s1 | n | n | n | n | n | x
CC[C@@H](C)[C@H](NC(=O)OCc1ccccc1)c1nnc([C@@H](NC(=O)OCc2ccccc2)[C@@H](C)CC)o1 | n | n | n | n | n | x
Clc1ccccc1OCc1nnc(-c2ccccc2Br)o1 | n | n | n | n | 49 | 34
Cc1c(Cl)cccc1NC(=S)/C(=C(\[O-])c1ccc(Cl)s1)[n+]1ccccc1 | n | n | n | n | 47 | 36
CC1CCN(S(=O)(=O)c2cccc(C(=O)Nc3nccs3)c2)CC1 | n | n | n | n | 48 | 35
CC(NC(=O)c1ccccc1NC(=O)CSc1nnnn1C)c1ccccc1 (stereo unspecified) | n | n | n | n | n | x
Cc1cc(/C=C2/SC(=S)N(c3cccc(C(F)(F)F)c3)C2=O)c(C)n1-c1cccnc1 | n | n | n | n | 50 | n
CCCOc1ccc(N2C(=O)CC(N3CCC(O)(c4cccc(C(F)(F)F)c4)CC3)C2=O)cc1 (stereo unspecified) | n | n | n | n | 56 | 47
Cc1cc(C)cc(NS(=O)(=O)c2ccc3[nH]c(=O)ccc3c2)c1 | n | n | n | n | n | x
CC(C)(O)C#Cc1ccc(C(=O)N2CCN(c3ccc([N+](=O)[O-])cc3)CC2)cc1 | n | n | n | n | 46 | 38
COc1cccc(N2CC(=O)N(NC(=O)CSc3nc(C)cc(C)c3C#N)CC2=O)c1 | n | n | n | n | n | x
O=C(NCc1ccncc1)c1cccc(S(=O)(=O)NCc2ccccc2)c1 | n | n | n | n | n | x
CNS(=O)(=O)c1cn(CC(=O)NCc2ccc(N(C)C)cc2)cc1S(=O)(=O)NC | n | n | n | n | n | x
Cn1c(=O)c(Sc2ccccc2)c(O)c2ccccc21 | n | n | n | n | n | x
SMILES | TIM10 inh | tim23-1 inh | NLRP3 yeast inh | PfHsp90 set2 | tim10-1 inh | tim10-1 confirm
CC(C)(C)c1ccc(S(=O)(=O)CC(O)CSc2nc3c(cc2C#N)CCCC3)cc1 (stereo unspecified) | n | n | n | n | 40 | n
COc1ccccc1N1CCN(C(=O)c2ccc3[nH]c4c(c3c2)CCCC4)CC1 | n | n | n | n | n | x
Cc1[nH][nH]c(=O)c1C=NCc1cccc(C(F)(F)F)c1 | n | n | n | x | n | x
CC(C)CCC[C@@H](C)[C@H]1CC[C@H]2[C@@H]3C(=O)C=C4C[C@@H](O)CC[C@]4(C)[C@H]3CC[C@]12C | n | n | n | n | n | x
CCCCOc1cccc(C(=O)NC(=S)Nc2cccnc2)c1 | n | n | n | n | 43 | n
CCC(C)(C)C1CCc2[nH]nc(C(=O)NCc3ccc(OC)cc3)c2C1 (stereo unspecified) | n | n | n | n | n | x
O=C(O)CN(c1ccccc1[N+](=O)[O-])S(=O)(=O)c1ccccc1 | n | n | n | n | n | x
